Our source for the growth values is PubChem BioAssay (NCI).

About 83,000 compounds went through this panel and 20% of them were active in at least one assay; those are over-represented in the sample as a whole.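 Values shown are percent growth following 48 h exposure of cells in 96-well plates to a single concentration of compound; below 10 was considered active.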 Unmarked numbers belong to inactive results. The source made the active and inactive calls.

Test systems include HCT-15 colon; HT29 colon; SNB-75 CNS; SNB-19 CNS; U251 CNS; PC-3 prostate; SK-MEL-5 melanoma; UACC-62 melanoma; LOX IMVI melanoma; SK-MEL-28 melanoma; SK-MEL-2 melanoma; EKVX NSCLC; SN12C renal; UO-31 renal; TK-10 renal; ACHN renal; CAKI-1 renal; A498 renal; CCRF-CEM leukemia; MOLT-4 leukemia.
Common to all, as to assay: NCI-60 one-dose screen, 48 h (100 = growth as untreated, 0 = no growth, -100 = all killed)
What all share (conditions): 10 µM unless noted

Consider `CC(C)N1C(=O)/C(=C2\SC(=S)N(C(C)C)C2=O)SC1=S`, for which the growth was 98.5% with HCT-15 colon; 96.8% with HT29 colon; 62.3% in the test with SNB-75 CNS; 92.6% in the test on SNB-19 CNS; 90.8% with U251 CNS; 89.3% in the test on PC-3 prostate. For the same compound, the growth in the test on SK-MEL-5 melanoma is 97.9%; in the test on UACC-62 melanoma, 91.7%; in the test with LOX IMVI melanoma, 90%; in the test with SK-MEL-28 melanoma, 97.8%; in the test on SK-MEL-2 melanoma, 96.8%; with EKVX NSCLC it was 82.9%. The growth with SN12C renal is 93.1%; in the test with UO-31 renal it was 78.6%; with TK-10 renal, 88.2%; in the test with ACHN renal it was 100%; in the test on CAKI-1 renal it was 93.7%; with A498 renal, 84.2%. Also, the growth in the test with CCRF-CEM leukemia was 87.8%; in the test with MOLT-4 leukemia it was 101%.

Consider `CC1(C)NCCC[C@]2(C)[C@H]3CC[C@@H]4[C@H]5[C@H](C(=O)/C=C/c6ccco6)CC[C@]5(CO)CC[C@@]4(C)[C@]3(C)CC[C@@H]12`, for which the growth in the test on HCT-15 colon was 59.1%; in the test with HT29 colon, 106%; with SNB-75 CNS it was 83%; with SNB-19 CNS, 94.2%; in the test on U251 CNS it was 82%; in the test on PC-3 prostate, 62.4%. In addition, the growth with SK-MEL-5 melanoma was 93.4%; in the test on UACC-62 melanoma, 87.8%; in the test on LOX IMVI melanoma, 74.8%; with SK-MEL-28 melanoma, 104%; in the test on SK-MEL-2 melanoma, 117%; in the test on EKVX NSCLC it was 101%. Moreover, the growth in the test with SN12C renal was 82.1%; in the test with UO-31 renal, 67.3%; with TK-10 renal, 9.01% (active); in the test with ACHN renal, 99.6%; with CAKI-1 renal, 76.1%; with A498 renal, 51.3%. In addition, the growth in the test on CCRF-CEM leukemia is 74.6%.

For `Cc1cc(Cl)nc(N(CCNc2ccnc3cc(Cl)ccc23)Cc2ccccn2)n1`, the growth was 48.7% in the test with HCT-15 colon; 24.7% with HT29 colon; 78.6% in the test on SNB-75 CNS; 62.5% with SNB-19 CNS; 26.8% with U251 CNS; 56.9% in the test on PC-3 prostate. Besides, the growth in the test with SK-MEL-5 melanoma was 41.3%; with UACC-62 melanoma, 66.3%; in the test with LOX IMVI melanoma it was 58.4%; in the test with SK-MEL-28 melanoma it was 62.1%; in the test with SK-MEL-2 melanoma, 69.5%; in the test with EKVX NSCLC it was 61.4%. For the same compound, the growth was 52.6% in the test on SN12C renal; 43.2% in the test on UO-31 renal; 63.3% with TK-10 renal; 44.9% with ACHN renal; 56.1% with CAKI-1 renal; 85.8% in the test on A498 renal. Further, the growth in the test with CCRF-CEM leukemia was 7.95% (active).

With `O=C(NNc1nc2c(F)cccc2n2cccc12)c1cnccn1`, the growth in the test with HCT-15 colon is 26.3%; in the test with HT29 colon it was 24.3%; in the test on SNB-75 CNS, 74.3%; in the test with SNB-19 CNS it was 23.9%; with U251 CNS, 18.7%; with PC-3 prostate, 36.2%. Moreover, the growth with SK-MEL-5 melanoma is 5.96% (active); in the test on UACC-62 melanoma it was 16.5%; in the test with LOX IMVI melanoma, -32.6% (active); in the test on SK-MEL-28 melanoma it was 8.95% (active); with SK-MEL-2 melanoma it was 48.7%; in the test with EKVX NSCLC it was 18.5%. Further, the growth in the test with SN12C renal was 34.3%; in the test on UO-31 renal, 8.05% (active); in the test with TK-10 renal it was 48.9%; with ACHN renal, 4.68% (active); in the test on CAKI-1 renal it was 17.6%; in the test on A498 renal, 54.3%. The growth in the test with CCRF-CEM leukemia was 10.8%.

Turning to `N#Cc1c(-c2ccccc2)nc2c(c(-c3ccccc3)nn2-c2ccccc2)c1-c1ccc(O)cc1`, the growth with HCT-15 colon was 34.8%; in the test on HT29 colon, 84.7%; in the test with SNB-75 CNS it was 33.2%; in the test with SNB-19 CNS it was 39.3%; with U251 CNS, 24.3%; in the test on PC-3 prostate, 4.85% (active). Also, the growth was 59% in the test with SK-MEL-5 melanoma; 61.5% with UACC-62 melanoma; -48.3% (active) with LOX IMVI melanoma; 49.1% in the test on SK-MEL-28 melanoma; 72.7% in the test with SK-MEL-2 melanoma; 45.2% in the test with EKVX NSCLC. Besides, the growth with SN12C renal was 61.9%; in the test with UO-31 renal, 27.9%; with TK-10 renal, 21.7%; with ACHN renal, 42.3%; with CAKI-1 renal it was 53.4%; with A498 renal, -1.01% (active). Moreover, the growth in the test on CCRF-CEM leukemia is 22.1%.

Regarding `COc1cc(C(=O)Nc2cc3c(cc2Oc2cc(C)cc(C)c2)C(=O)N(C)[C@@H](CC(=O)N(C)O)C(=O)N3)c(Br)c(OC)c1OC`, the growth was -16.2% (active) in the test with HCT-15 colon; -14.5% (active) with HT29 colon; -48.1% (active) in the test with SNB-75 CNS; -21.9% (active) with SNB-19 CNS; -0.595% (active) in the test with U251 CNS; -14.5% (active) in the test with PC-3 prostate. The growth with SK-MEL-5 melanoma was -71.7% (active); in the test on UACC-62 melanoma it was -69% (active); in the test with LOX IMVI melanoma, -41.5% (active); with SK-MEL-28 melanoma, -49.1% (active); in the test with SK-MEL-2 melanoma, -55.3% (active); in the test with EKVX NSCLC it was -18.8% (active). The growth is -27.7% (active) with SN12C renal; -32.4% (active) in the test with UO-31 renal; -12.2% (active) with TK-10 renal; -30% (active) in the test on ACHN renal; -5.8% (active) in the test on CAKI-1 renal; -56.7% (active) with A498 renal. Moreover, the growth in the test on CCRF-CEM leukemia is 2.91% (active).

For the compound `CCCCC/C=C/C(C)=C/C1CC(C)C/C=C/CCC(O)C(OC(N)=O)CCC(C)CC(O)C(C)C(=O)O1` (configuration not stated), the growth in the test on HCT-15 colon is 89.8%; in the test on HT29 colon, 96.9%; in the test on SNB-75 CNS, 98.9%; in the test with SNB-19 CNS, 183%; in the test with U251 CNS it was 82.1%; in the test with PC-3 prostate, 73.7%. The growth with SK-MEL-5 melanoma is 61.4%; in the test on UACC-62 melanoma, 82%; in the test on LOX IMVI melanoma, 73.9%; with SK-MEL-28 melanoma, 85.7%; in the test on SK-MEL-2 melanoma, 92.6%; in the test with EKVX NSCLC, 91.9%. The growth was 97.2% with SN12C renal; 64.3% in the test on UO-31 renal; 100% in the test with TK-10 renal; 73.1% in the test with ACHN renal; 78.9% in the test with CAKI-1 renal; 71.7% in the test on A498 renal.

For `COc1ccc(-c2cnc3c(-c4cccc5ncccc45)cnn3c2)cc1`, the growth in the test on HCT-15 colon is 71.6%; in the test on HT29 colon, 43.5%; in the test on SNB-75 CNS, -13.1% (active); in the test with SNB-19 CNS, 5.29% (active); with U251 CNS, 16.3%; in the test on PC-3 prostate, 50.6%. In addition, the growth was 22.3% with SK-MEL-5 melanoma; 54.2% in the test on UACC-62 melanoma; 72.4% in the test with LOX IMVI melanoma; 58.1% with SK-MEL-28 melanoma; 76.1% with SK-MEL-2 melanoma; 80% in the test with EKVX NSCLC. Also, the growth with SN12C renal was 37.8%; with UO-31 renal, 55.4%; with TK-10 renal it was 61.7%; in the test with ACHN renal, 7.66% (active); in the test on CAKI-1 renal it was 32.2%; in the test with A498 renal it was 16.1%. Moreover, the growth with CCRF-CEM leukemia is 98.4%.
